# Data from ChEMBL document CHEMBL4513216, “Probing the Open Global Health Chemical Diversity Library for Multistage-Active Starting Points for Next-Generation Antimalarials” (ACS Infect Dis, 2020).
# The campaign covered roughly 69,000 compounds. About 8,600 (12%) showed an effect of 50% or more. Shown is part of a subset that was picked to be rich in strong results.
# Test system: Plasmodium berghei
# Test: Screen against P. berghei liver stage (PbLuc), transformed with Luciferase, at 10uM
# Format: functional, HepG2
# Details: tested at 10 uM
row,SMILES,INHIBITION [%]
1,Cc1cc(C)n(-c2nc(C(=O)NCCS(=O)(=O)N3CCCCC3)cs2)n1,0.696
2,COc1c(CNCCc2c[nH]c3cc(F)ccc23)c(C(C)C)nn1C,44.2
3,Cc1ccc(CN2CCn3c(CN(C)C(C)C)cnc3C2)s1,7.53
4,Cc1noc(C)c1CN1CC[C@H](OCC2CC2)[C@@H](Cc2ccccc2)C1,53.2
5,CNC(=O)[C@H]1C[C@@H]2CN(C(=O)c3ccc(C)nc3)C[C@@H]2N1C(C)C,11.3
6,NC(=O)C1CCN(C(=O)CCSCc2ccccc2)CC1,17.2875
7,CC(C)N(C)S(=O)(=O)c1ccc2c(c1)CCN(C(=O)c1cnccn1)C2,28.8
8,Cc1ccc(-c2nc(CCNC(=O)NC3CCN(C)CC3)co2)cc1,-9.14
9,CC1CCN(C(CNC(=O)CCn2cccn2)c2cccs2)CC1 (stereo unspecified),40.7
10,Cc1nnc(C(C)NCC2(c3ccc(Cl)cc3)CCCC2)o1 (stereo unspecified),18.2
11,CN(CC(C)(C)C)S(=O)(=O)c1ccc(C(F)(F)F)nc1,33.7
12,Cc1cnn(C2CN(Cc3nc(-c4ccccn4)no3)C2)c1,51.1
13,CCOC(=O)c1sc2ccsc2c1CNS(C)(=O)=O,7.925
14,O=C(c1cccs1)N1CC[C@H]2C[C@@H](c3nnc(C4CC4)o3)O[C@@H]2C1,26.7
15,CC(C)(C)OC(=O)N1CCCN(Cc2ccon2)c2ccccc21,83.6
16,CN1CC(C(=O)NCc2ccc(Br)cc2F)CC1=O (stereo unspecified),-18.5
17,CN1CC(c2ccccc2)CC2(CCN(Cc3ncc[nH]3)CC2)C1 (stereo unspecified),49.9
18,Cc1ccc2c(CC(=O)N(C)CCN(C)C)c(C)[nH]c2c1C,50.75
19,FC(F)(F)CCc1ccnc(N2CCN(CCc3ccncc3)CC2)n1,66.1

row,SMILES,INHIBITION [%]
1,O=C(NCC1CCN(CCc2ccccc2)C1)c1c(F)cccc1F (stereo unspecified),45.1
2,COCCN1CCC(CNC(=O)C2(c3cccc(C)c3)CC2)C1 (stereo unspecified),11.4
3,Cc1ccc(NC2CCN(C(=O)c3nccc4ccccc34)CC2)nn1,-45.9
4,Cc1cccc(CN2C[C@@H]3CN(C(=O)c4cnoc4C)C[C@@H]3C2=O)n1,1.34
5,Cn1cc(C(NCc2ccc(F)cc2)c2cccc(F)c2)cn1 (stereo unspecified),15
6,NC(=O)N1C[C@H]2CN(Cc3nccs3)C[C@H]2C1,14.8
7,CCc1nc(C)c(C(=O)NCCNc2ncnc3sccc23)s1,93.3
8,CC(C)(C)CC(=O)NCCn1nc(C2CCNC2)c2cccnc21 (stereo unspecified),54.5
9,CC(C)c1nnc2n1CCN(c1nc3ccccc3o1)C2,16.8
10,CC(C)(C)c1ncc(C(=O)NC(C(N)=O)c2ccccc2)s1 (stereo unspecified),3.15
11,c1cc(CN2C[C@H](OCC3CCOCC3)[C@H]3COC[C@H]32)co1,57.3
12,Cc1cccc(COC[C@]23COC[C@H]2CN(C(=O)c2ccsc2)C3)n1,-29.9
13,COc1ncccc1CNC(=O)Nc1cc(C)nn1C,29.7
14,CCS(=O)(=O)N1CCC2(CC(=O)N(c3ccccc3C)C2)C1 (stereo unspecified),-25.8
15,Cc1cnn(CC2CN(Cc3nnc(-c4ccccc4)o3)CCO2)c1 (stereo unspecified),-13.3
16,O=C1C[C@H]2[C@@H](CCN2C(=O)c2ccccc2)N1CCN1CCOCC1,30.1
17,CC1(C)CNC(=O)c2nc(CCN3CCC(O)CC3)[nH]c2C1,53.3
18,CCc1ccc(C(=O)Nc2cc(N3CCNC3=O)ccc2Cl)o1,32.9
19,COC(=O)CNC(=O)c1nc(Cl)sc1C(C)C,-17.6

row,SMILES,INHIBITION [%]
1,O=C1NCC[C@]12CN(Cc1ccoc1)C[C@H]2c1ccccc1,-38.1
2,COCC(=O)N1CCC(c2cc(-c3ccc(C)cc3)n[nH]2)C1 (stereo unspecified),-16.9
3,O=C(CCn1cc(Cl)cn1)N1CCC2(CC1)[C@H](O)C[C@@H]2OCCO,75.7
4,Cn1nc(C2CNCCO2)cc1CCOc1cccc(C(F)(F)F)c1 (stereo unspecified),37.8
5,Brc1ccc(CNCc2nnc3n2CCC3)s1,36.7
6,O=S(=O)(c1ccccc1N1CC(n2cccn2)C1)C(F)(F)F,43.5
7,Cc1cc(C)c(CNc2cnc3ccccc3n2)c(=O)[nH]1,-1.35
8,CN(C)C(=O)c1cnc2n1CCN(Cc1ccsc1)C2,3.11
9,CCN(Cc1ccoc1)C(=O)Nc1ccccc1CN(C)C(C)=O,6.99
10,Cn1ccnc1-c1cn(Cc2cn3c(n2)SCC3)nn1,5.75
11,Cc1cnc(N(C)CCCc2cnn(C)c2)nc1N(C)C,-0.996
12,COCc1cncc2c1CCN(C(=O)c1cscn1)C2,21.3
13,O=C(NCCN1CCCC1)c1cc2c(s1)CCN2C(=O)c1ccccc1,-28
14,COc1ccc2cc(C3CN(C(=O)CN4CCCC4)CCO3)ccc2c1 (stereo unspecified),64.7
15,O=C(CSc1nc2n[nH]cc2c(=O)n1-c1ccccc1)N1CCOCC1,13.9
16,CSc1nsc(SCC(=O)c2cc3c(cc2Cl)NC(=O)C3)n1,18.4
17,Cc1cc(C(=O)N2CCN(c3nc4ccccc4s3)CC2)no1,36.8
18,Cc1cnc(NCC(C)(C)N2CCN(C)CC2)nc1,47.2
